Test results reported in PubChem BioAssay.
Calls of active or inactive are those of the source.

How the values were obtained:
[1] = E. coli DRC41 culture turbidity changes, primary screen, E. coli filamentation inducer project, strain DRC41, OD650, 48 h (AID 1152);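 further: E. coli MC1000 strain DRC41 lacking acrAB efflux pump and sulA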; conditions: E. coli DRC41 (acrAB sulA), higher = more signal, called active from +8 up or from −8 down
[2] = small-molecule binders of probe aLefty1, primary screen, biochemical, small-molecule microarray, 635/667 nm fluorescence (AID 1153); conditions: higher = more signal;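 further: score merges spot fluorescence with signal-to-noise ratio from the scanned slide images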
[3] = PSAC antagonists in infected red cells, primary screen, cell-based, P. falciparum Indochina, OD700, 1 h (AID 1154); conditions: P. falciparum Indochina infected RBC osmotic lysis, higher = more signal, called active from +8 up or from −8 down
[4] = PSAC antagonists in infected red cells, primary screen, cell-based, P. falciparum Indochina, OD700, 2 h (AID 1155);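 further: lysis reports solute entry through the parasite surface anion channel PSAC; channel blockers reduce lysis of infected cells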; conditions: P. falciparum Indochina infected erythrocytes, osmotic lysis OD700; higher = more signal, called active from +8 up or from −8 down
[5] = osmotic lysis modulators in infected erythrocytes, primary screen, PSAC antagonist project, cell-based, P. falciparum Indochina, OD700, 3 h (AID 1156); conditions: higher = more signal, called active from +8 up or from −8 down
[6] = PSAC antagonists in infected red cells, primary screen, cell-based, P. falciparum Indochina, OD700, 18 h (AID 1157); conditions: P. falciparum Indochina infected erythrocytes, osmotic lysis OD700, 18 h; higher = more signal, called active from +8 up or from −8 down
[7] = modulators of S6 phosphorylation in cells, primary screen, cell-based, A549, cytoblot, luminescence, serum-stimulated (AID 1158); conditions: A549 phospho-S6 cytoblot, 5 h, higher = more signal;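 further: serum-stimulated A549 lung adenocarcinoma cells; signal is phosphorylated S6 detected by cytoblot immunostaining with HRP secondary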
[8] = target: NADPH oxidase 2 (Homo sapiens) (UniProt P04839); assay: NOX2-dependent H2O2 signal modulators, primary screen, NOX inhibitor project, cell-based, HEK293-NOX2, PMA-stimulated, Amplex Red fluorescence (AID 1159); conditions: 45 min, higher = more signal, called active from +8 up or from −8 down; further: test concentration not given here
[9] = target: NADPH oxidase 4 (Homo sapiens) (UniProt Q9NPH5); assay: NOX4-dependent H2O2 signal modulators, primary screen, NOX inhibitor project, cell-based, HEK293-NOX4, tetracycline-induced, Amplex Red fluorescence (AID 1160); conditions: 45 min, higher = more signal, called active from +8 up or from −8 down
[10] = target: NADPH oxidase 5 (Homo sapiens) (UniProt Q96PH1); assay: NOX5-dependent H2O2 signal modulators, primary screen, NOX inhibitor project, cell-based, HEK293-NOX5, Amplex Red fluorescence (AID 1161); conditions: HEK293-NOX5, ionomycin, 45 min, higher = more signal
[11] = A549 cell viability effects, profiling panel, calcein-AM fluorescence, 48 h, basal (AID 1162); conditions: higher = more signal; further: test concentration not given here
[12] = adipocyte viability effects, profiling panel, cell-based, 3T3-L1 adipocytes, calcein-AM fluorescence, 48 h, basal (AID 1163); conditions: 3T3-L1 adipocytes viability, higher = more signal; further: test concentration not given here
[13] = HepG2 cell viability effects, profiling panel, calcein-AM fluorescence, 48 h, basal (AID 1164); conditions: higher = more signal; further: test concentration not given here
[14] = MM1S cell viability effects, profiling panel, calcein-AM fluorescence, 48 h, basal (AID 1165); conditions: higher = more signal;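 further: viability of MM1S multiple myeloma cells under basal unstimulated conditions; test concentration not given here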
[15] = basal RPMI8226 viability, no added stimulus, profiling panel, cell-based, calcein-AM fluorescence, 48 h, PK04 Diversity Set (AID 1166); conditions: RPMI8226 myeloma viability, higher = more signal;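 further: cells grown under basal conditions without added stimulus; test concentration not given here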
[16] = basal HepG2 mitochondrial membrane potential changes, profiling panel, cell-based, JC-1 fluorescence, 24 h, 100 nL compound (AID 1167); conditions: higher = more signal; further: test concentration not given here
[17] = basal 3T3-L1 adipocyte mitochondrial potential changes, profiling panel, cell-based, JC-1 fluorescence, 3T3-L1 adipocytes, 24 h, 100 nL compound (AID 1168); conditions: JC-1 mitochondrial fluorescence, higher = more signal, called active from +8 up or from −8 down; further: test concentration not given here
[18] = basal RPMI8226 mitochondrial membrane potential changes, profiling panel, cell-based, JC-1 fluorescence, 24 h, 100 nL compound (AID 1169); conditions: RPMI8226 myeloma, JC-1 mitochondrial potential fluorescence, higher = more signal; further: test concentration not given here
[19] = basal MM1S mitochondrial membrane potential changes, profiling panel, cell-based, JC-1 fluorescence, 24 h, 100 nL compound (AID 1170); conditions: higher = more signal; further: test concentration not given here
[20] = A549 lung cancer cell viability effects, profiling panel, resazurin fluorescence, 24 h, PK04 Diversity Set (AID 1171); conditions: higher = more signal, called active from +8 up or from −8 down; further: test concentration not given here

NADPH oxidase 4 (Homo sapiens), sequence (Q9NPH5 whole entry, looked up): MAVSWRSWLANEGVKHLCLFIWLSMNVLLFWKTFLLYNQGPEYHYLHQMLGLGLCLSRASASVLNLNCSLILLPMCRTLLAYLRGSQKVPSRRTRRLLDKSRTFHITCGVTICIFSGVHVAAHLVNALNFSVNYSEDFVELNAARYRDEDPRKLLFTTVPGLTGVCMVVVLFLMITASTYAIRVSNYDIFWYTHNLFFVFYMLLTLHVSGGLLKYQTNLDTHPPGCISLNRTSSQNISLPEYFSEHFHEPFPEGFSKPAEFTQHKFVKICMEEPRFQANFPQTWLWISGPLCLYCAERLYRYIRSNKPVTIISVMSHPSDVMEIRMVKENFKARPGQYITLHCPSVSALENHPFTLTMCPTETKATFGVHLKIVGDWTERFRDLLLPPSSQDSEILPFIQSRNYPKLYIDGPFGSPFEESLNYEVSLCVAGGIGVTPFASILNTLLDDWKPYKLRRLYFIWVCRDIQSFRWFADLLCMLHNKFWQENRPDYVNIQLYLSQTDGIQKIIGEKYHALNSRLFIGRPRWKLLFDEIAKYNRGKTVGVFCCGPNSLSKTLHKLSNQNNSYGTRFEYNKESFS
NADPH oxidase 5 (Homo sapiens), sequence (Q96PH1 whole entry, looked up): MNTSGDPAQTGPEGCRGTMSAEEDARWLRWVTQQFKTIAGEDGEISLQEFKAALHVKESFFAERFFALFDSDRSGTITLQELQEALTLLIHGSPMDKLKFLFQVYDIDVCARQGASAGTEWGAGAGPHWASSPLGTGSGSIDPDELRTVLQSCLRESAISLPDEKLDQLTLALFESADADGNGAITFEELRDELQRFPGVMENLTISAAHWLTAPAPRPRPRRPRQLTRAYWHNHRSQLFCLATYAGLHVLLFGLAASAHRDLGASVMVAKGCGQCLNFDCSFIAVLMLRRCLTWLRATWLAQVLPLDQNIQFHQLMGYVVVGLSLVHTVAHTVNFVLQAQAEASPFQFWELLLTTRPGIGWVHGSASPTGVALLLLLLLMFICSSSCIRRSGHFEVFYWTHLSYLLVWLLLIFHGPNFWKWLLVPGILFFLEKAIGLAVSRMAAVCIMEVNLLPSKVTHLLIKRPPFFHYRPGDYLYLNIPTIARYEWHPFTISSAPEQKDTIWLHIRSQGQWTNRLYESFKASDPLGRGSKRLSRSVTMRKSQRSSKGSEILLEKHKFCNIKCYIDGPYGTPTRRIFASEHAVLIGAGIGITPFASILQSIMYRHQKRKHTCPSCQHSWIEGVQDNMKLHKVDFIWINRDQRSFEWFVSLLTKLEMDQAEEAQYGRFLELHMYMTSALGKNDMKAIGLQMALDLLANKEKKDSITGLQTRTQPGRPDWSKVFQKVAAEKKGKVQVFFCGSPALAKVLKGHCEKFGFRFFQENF
NADPH oxidase 2 (Homo sapiens), sequence (P04839 whole entry, looked up): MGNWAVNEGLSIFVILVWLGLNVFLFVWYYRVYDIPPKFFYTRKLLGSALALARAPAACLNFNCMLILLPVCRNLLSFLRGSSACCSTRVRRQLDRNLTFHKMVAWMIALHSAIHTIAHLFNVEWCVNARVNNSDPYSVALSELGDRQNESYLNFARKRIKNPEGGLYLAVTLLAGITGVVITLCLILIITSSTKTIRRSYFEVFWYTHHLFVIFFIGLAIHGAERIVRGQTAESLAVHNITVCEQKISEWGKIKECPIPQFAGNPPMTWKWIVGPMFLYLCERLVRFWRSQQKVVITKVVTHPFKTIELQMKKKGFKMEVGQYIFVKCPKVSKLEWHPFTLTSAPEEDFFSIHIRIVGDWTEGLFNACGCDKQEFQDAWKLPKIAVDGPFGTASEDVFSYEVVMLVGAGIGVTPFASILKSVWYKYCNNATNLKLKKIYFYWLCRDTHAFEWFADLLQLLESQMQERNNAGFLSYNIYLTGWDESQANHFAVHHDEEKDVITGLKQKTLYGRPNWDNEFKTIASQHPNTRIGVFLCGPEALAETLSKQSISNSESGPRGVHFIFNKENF

C=CCNC(=O)[C@H]1[C@@H]2C(=O)O[C@@H](c3ccccc3)[C@@H](c3ccccc3)N2[C@@H](c2ccc(O)cc2)[C@]12C(=O)N(C(=O)OCCOC)c1ccc(C#CCCO)cc12
z-score [1]: 1.23 (inactive)
composite z-score [2]: 0.0341
z-score [3]: 1.89 (inactive)
z-score [4]: 0.658 (inactive)
z-score [5]: 0.958 (inactive)
z-score [6]: 0.418 (inactive)
z-score [7]: 0.102
z-score [8]: 0.74 (inactive)
z-score [9]: 0.261 (inactive)
z-score [10]: 0.533
z-score [11]: 1.07
z-score [12]: 0.482
z-score [13]: 0.802
z-score [14]: -0.0589
z-score [15]: 0.233
z-score [16]: 0.0998
z-score [17]: 0.541 (inactive)
z-score [18]: -1.07
z-score [19]: 0.45
z-score [20]: -0.319 (inactive)

O=C1N(CCS(=O)(=O)c2ccccc2)Cc2ccccc2C[C@]12N=C(c1ccc(OCCCO)cc1)O[C@@H]2c1ccccc1
z-score [1]: 0.697 (inactive)
composite z-score [2]: 1.66
z-score [3]: 22.2 (active)
z-score [4]: 8.54 (active)
z-score [5]: 0.443 (inactive)
z-score [6]: 0.427 (inactive)
z-score [7]: 2.67
z-score [8]: -0.282 (inactive)
z-score [9]: 1 (inactive)
z-score [10]: -0.517
z-score [11]: 1.82
z-score [12]: 1.36
z-score [13]: 1.17
z-score [14]: 0.835
z-score [15]: -0.962
z-score [16]: -0.589
z-score [17]: 0.603 (inactive)
z-score [18]: -1.08
z-score [19]: 0.309
z-score [20]: -3.17 (inactive)

COc1ccccc1CN1C(=O)c2ccccc2[C@@H](C(=O)NCCN2CCOCC2)[C@@H]1c1ccc(CO)cc1
z-score [1]: -0.0157 (inactive)
composite z-score [2]: -0.211
z-score [3]: 2.67 (inactive)
z-score [4]: 0.0298 (inactive)
z-score [5]: 1.56 (inactive)
z-score [6]: 0.695 (inactive)
z-score [7]: 0.513
z-score [8]: 1.26 (inactive)
z-score [9]: -0.65 (inactive)
z-score [10]: -2.47
z-score [11]: 0.61
z-score [12]: 0.0251
z-score [13]: 0.556
z-score [14]: -0.231
z-score [15]: -0.55
z-score [16]: 2.15
z-score [17]: 0.364 (inactive)
z-score [18]: 0.711
z-score [19]: -0.691
z-score [20]: 1.33 (inactive)

CCOC(=O)C[C@H]1[C@H](OC(=O)c2ccc(-c3ccccc3)cc2)[C@@H](NC(=O)c2ccc(-c3ccccc3)cc2)c2cc(OCCCO)ccc2N1C(=O)Cc1ccc(OC)cc1
z-score [1]: -0.783 (inactive)
composite z-score [2]: -0.0061
z-score [3]: 11.4 (active)
z-score [4]: 0.618 (inactive)
z-score [5]: -0.397 (inactive)
z-score [6]: 0.602 (inactive)
z-score [7]: 0.491
z-score [8]: -1.3 (inactive)
z-score [9]: 0.622 (inactive)
z-score [10]: -0.0798
z-score [11]: -0.457
z-score [12]: 0.485
z-score [13]: -0.0494
z-score [14]: -0.781
z-score [15]: 0.0196
z-score [16]: 1.15
z-score [17]: 0.458 (inactive)
z-score [18]: -0.00497
z-score [19]: 0.413
z-score [20]: 0.0992 (inactive)

CO[C@H]1O[C@H](CO)[C@@H](OC(=O)Nc2ccc3c(c2)OCO3)[C@H](OC(=O)Nc2ccccc2)[C@H]1OC(=O)Nc1ccccc1
z-score [1]: -0.495 (inactive)
composite z-score [2]: 0.227
z-score [3]: 4.11 (inactive)
z-score [4]: 0.777 (inactive)
z-score [5]: 0.756 (inactive)
z-score [6]: 0.421 (inactive)
z-score [7]: 0.258
z-score [8]: -6.93 (inactive)
z-score [9]: -0.649 (inactive)
z-score [10]: -2.08
z-score [11]: -2.08
z-score [12]: 1.11
z-score [13]: -2.7
z-score [14]: -1.67
z-score [15]: -2.56
z-score [16]: -0.812
z-score [17]: 1.42 (inactive)
z-score [18]: -0.442
z-score [19]: -1.37
z-score [20]: -3.25 (inactive)

Cc1ccc(S[C@]2(C(=O)O)CC(=O)N(C3Cc4ccccc4C3)[C@@H]2c2ccc(CO)cc2I)cc1
z-score [1]: -0.453 (inactive)
composite z-score [2]: -0.0559
z-score [3]: 6.6 (inactive)
z-score [4]: 1.1 (inactive)
z-score [5]: 0.356 (inactive)
z-score [6]: 0.474 (inactive)
z-score [7]: -0.148
z-score [8]: 1.84 (inactive)
z-score [9]: -2.99 (inactive)
z-score [10]: -1.78
z-score [11]: 0.214
z-score [12]: 0.278
z-score [13]: -0.671
z-score [14]: -2.95
z-score [15]: -2.88
z-score [16]: 0.0324
z-score [17]: -0.939 (inactive)
z-score [18]: -0.137
z-score [19]: -0.717
z-score [20]: 0.477 (inactive)

CCCCC=C[C@@H](NC(=O)c1ccc(C(=O)OC)cc1)c1ccccc1
z-score [1]: -1.63 (inactive)
composite z-score [2]: 0.317
z-score [3]: 2.85 (inactive)
z-score [4]: 0.589 (inactive)
z-score [5]: 0.63 (inactive)
z-score [6]: 0.569 (inactive)
z-score [7]: 0.12
z-score [8]: -1.88 (inactive)
z-score [9]: -3.48 (inactive)
z-score [10]: 0.0463
z-score [11]: -1.19
z-score [12]: -0.87
z-score [13]: -0.721
z-score [14]: -2.31
z-score [15]: -2.6
z-score [16]: -1.33
z-score [17]: -0.346 (inactive)
z-score [18]: -0.862
z-score [19]: -1.38
z-score [20]: 3.37 (inactive)

COCCOC(=O)N1C(=O)[C@@]2(c3cc(C#CCNC(N)=O)ccc31)[C@H](c1ccccc1OCCO)N1[C@H](c3ccccc3)[C@H](c3ccccc3)OC(=O)[C@H]1[C@@H]2C(N)=O
z-score [1]: -0.816 (inactive)
composite z-score [2]: -0.111
z-score [3]: 4.2 (inactive)
z-score [4]: 0.655 (inactive)
z-score [5]: 0.4 (inactive)
z-score [6]: 0.344 (inactive)
z-score [7]: -0.463
z-score [8]: 2.29 (inactive)
z-score [9]: -0.672 (inactive)
z-score [10]: -0.584
z-score [11]: -0.0052
z-score [12]: -0.131
z-score [13]: -0.617
z-score [14]: -0.456
z-score [15]: 0.0352
z-score [16]: -1.83
z-score [17]: 0.369 (inactive)
z-score [18]: -0.115
z-score [19]: -1.08
z-score [20]: 0.0565 (inactive)

N#Cc1ccc(NN2C(C(O)c3ccc([N+](=O)[O-])cc3)C=CC3C(=O)N(c4ccccc4)C(=O)C32)cc1 (stereo not given)
z-score [1]: -2.18 (inactive)
composite z-score [2]: 0.0927
z-score [3]: 11.9 (active)
z-score [4]: 2.06 (inactive)
z-score [5]: 0.362 (inactive)
z-score [6]: 1.49 (inactive)
z-score [7]: -0.946
z-score [8]: -1.45 (inactive)
z-score [9]: -4.95 (inactive)
z-score [10]: -3.56
z-score [11]: -1.14
z-score [12]: 0.0202
z-score [13]: -0.335
z-score [14]: -0.237
z-score [15]: -0.402
z-score [16]: -1.91
z-score [17]: -0.703 (inactive)
z-score [18]: -0.993
z-score [19]: 0.0361
z-score [20]: 0.172 (inactive)
